Screens (PubChem BioAssay)
PGC1a acetyl inh = PGC1a acetylation modulation, inhibitor mode. AID 651687. hit rate 0.17% among 350,000. U2OS PGC1a acetylation, AlphaScreen anti-acetyl-lysine; with virally co-expressed GCN5 acetyltransferase. inhibition, % at 15.6 µM;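 active means every replicate shows inhibition of at least 40%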;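 further: 0% = neutral control wells and 100% = positive control wells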
RAD52 inh = inhibitors of human RAD52 DNA annealing. recombinant RAD52 DNA annealing, FRET fluorescence. inhibition, % at 18.7 µM. hit rate 0.46% among 360,000. AID 651710;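 active means every replicate showing at least 50% inhibition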
Target sequence (P43351 whole entry, looked up): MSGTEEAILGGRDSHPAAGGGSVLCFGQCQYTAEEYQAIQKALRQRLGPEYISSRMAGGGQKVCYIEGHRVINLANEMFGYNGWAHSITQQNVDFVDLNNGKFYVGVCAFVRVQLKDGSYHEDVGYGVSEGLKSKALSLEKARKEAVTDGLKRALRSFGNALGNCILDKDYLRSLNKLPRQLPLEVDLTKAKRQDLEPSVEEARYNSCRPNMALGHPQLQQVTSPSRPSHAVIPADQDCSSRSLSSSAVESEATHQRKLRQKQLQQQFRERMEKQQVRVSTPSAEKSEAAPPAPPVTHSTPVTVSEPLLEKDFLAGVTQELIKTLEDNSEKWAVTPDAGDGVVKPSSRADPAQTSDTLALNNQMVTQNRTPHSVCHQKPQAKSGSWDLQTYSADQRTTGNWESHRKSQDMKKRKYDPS
INS-1E GSIS act = GLuc luminescence reporter in INS-1E cells, primary screen for activators of glucose-dependent secretion of insulin. INS-1E GLuc reporter insulin secretion, 2-3 h. activation, % at 16.6 µM. hit rate 0.61% among 370,000. AID 743287;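 active means lowest replicate activation of at least 40%, so every replicate reaches that level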;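 further: 0% = median of neutral control wells and 100% = median of IBMX positive control wells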
ERAP1 inh = ERAP1 (human) enzyme inhibition; Q9NZ08; recombinant ERAP1, Leu-AMC fluorescence, 60 min; inhibition, % at 10.7 µM; hit rate 0.15% among 340,000;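 active means mean replicate inhibition of at least 30%, or all replicates individually reaching that 30% level; inactive means mean below 30% and not every replicate reaching it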;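 further: 0% = neutral control wells and 100% = L-leucinethiol positive control wells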
RAD54 inh = inhibitors of human RAD54 branch migration. Q92698. RAD54 Holliday junction branch migration, FAM/BHQ fluorescence. inhibition, % at 10.4 µM. hit rate 0.14% among 360,000;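 active means mean normalized replicate activity at least 40 and at least half of replicates scoring 40 or more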;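 further: 0% = median of neutral control wells and 100% = median of positive control wells; inhibitors cause a drop in the FAM fluorescence signal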
AF4-AF9 inh = inhibitors of human MLL-AF4/AF9 interaction; P42568; AlphaScreen, biotin-AF4 peptide binding to FLAG-AF9; inhibition, % at 10 µM; hit rate 0.47% among 350,000;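 active means every replicate reaching a set inhibition limit, whatever the replicate mean, cut at about 25% in these data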;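 further: 0% = plate neutral control median and 100% = total signal loss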
An asterisk follows results filed as active; . = no result shown. In the library only some 1.4% were active in any assay of this set; here they are far more common.

SMILES | PGC1a acetyl inh | RAD52 inh | INS-1E GSIS act | ERAP1 inh | RAD54 inh | AF4-AF9 inh
Cc1ccc(NC(=O)c2ccccc2-c2ccccc2C(=O)O)cc1C | -15 | -8 | 45* | -3 | . | -2
COc1ccc(NC(=O)C2(c3ccc(NC(=O)c4ccc(OC)cc4)cc3)CCCC2)cc1 | . | . | 98* | . | 1 | .
CC1=CCC2C(=O)N(c3cccc(C(=O)NCc4ccccc4)c3)C(=O)C2C1 (stereo not drawn) | 63* | -8 | -1 | 0 | 12 | 2
C[C@@H]1CCCCO[C@H](CN(C)Cc2ccc3c(c2)OCO3)[C@H](C)CN([C@@H](C)CO)C(=O)c2cc(N(C)C)ccc2O1 | -7 | . | . | . | . | .
C[C@H]1CCCCO[C@@H](CN(C)Cc2ccc(C(F)(F)F)cc2)[C@@H](C)CN([C@@H](C)CO)C(=O)c2cc(N(C)C)ccc2O1 | 4 | 4 | -3 | 4 | 2 | 37*
O=C1/C(=C/c2ccc(N3CCOCC3)o2)SC(=Nc2ccccc2)N1CCc1c[nH]c2ccccc12 | 62* | . | . | . | -6 | .
CNC(C)C#Cc1ccc2oc3cc(C)c(C)cc3c(=O)c2c1 (stereo not drawn) | . | -30 | . | . | -4 | 5
COCC(=O)Nc1ccc2c(c1)C(=O)N(C)C[C@H](OC)[C@@H](C)CN(Cc1cc(F)ccc1F)[C@H](C)CO2 | -32 | 6 | -20 | -4 | 2 | 2
CCS(=O)(=O)N1CC2(C1)[C@@H](c1ccccc1)[C@@H](CO)N2C(=O)C1CCC1 | 1 | -19 | 5 | . | . | .
CCC(C)N(C(=O)COC(=O)c1nc2nc(C)cc(C)n2n1)C1CCS(=O)(=O)C1 (stereo not drawn) | . | -8 | 23 | 88* | -2 | -14
CCCNC(=O)N1CC2(CCN(Cc3ccncc3)CC2)c2c(n(C)c3cc(OC)ccc23)[C@@H]1CO | . | . | -11 | . | . | .
CO[C@H]1CN(C)C(=O)c2cc(NC(=O)Nc3ccc(Cl)c(Cl)c3)ccc2OC[C@@H](C)NC[C@@H]1C | 1 | 39 | -3 | . | 15 | .
Cc1cccn2c(=O)c3cc(C(=O)NCCN4CCOCC4)c(=N)n(CCc4ccccc4)c3nc12 | -4 | . | . | . | 43 | .
CC(C)CC#Cc1ccc([C@@H]2[C@H](CO)N3CCCCN(C(=O)c4ccc5c(c4)OCO5)C[C@@H]23)cc1 | 3 | 58* | -19 | 0 | -6 | 15
O=[N+]([O-])c1ccc(N2CCN(c3ccc(F)cc3)CC2)cc1 | -11 | -11 | 1 | -1 | 3 | -2
C=C1C(=O)O[C@H]2C[C@]3(C)C([C@@H](OC(=O)/C(C)=C/C)[C@H]12)[C@](C)(O)CC[C@H]3O (stereo partly drawn) | -22 | -9 | 12 | -2 | 0 | -5
COc1cccc(CN2CC3(C2)CN(C(=O)C2CC2)[C@@H](CO)c2c3c3ccc(OC)cc3n2C)c1 | -9 | . | 26 | . | . | 26*
C[C@H]1CN([C@@H](C)CO)C(=O)Cc2cc(NC(=O)Nc3cccc4ccccc34)ccc2O[C@@H]1CN(C)Cc1ccc2c(c1)OCO2 | 5 | 27 | -8 | -3 | 11 | 1
CCCCCn1c(SC(C)C(C)=O)nc2c1c(=O)[nH]c(=O)n2C (stereo not drawn) | 17 | -7 | 73* | 2 | -6 | -5
O=C(O)/C=C\c1cccc(-n2cnnn2)c1 | . | . | 29 | . | . | .
C=C[C@@]1(C)CC(=O)[C@]2(O)[C@@]3(C)[C@@H](O)CCC(C)(C)[C@@H]3[C@H](O)[C@H](OC(C)=O)[C@@]2(C)O1 | 7 | 3 | 99* | -2 | 0 | -4
O=S(=O)(Nc1cccc(-c2cn3c(n2)SCC3)c1)c1ccccc1F | 1 | -4 | 0 | 37* | 4 | -10
O=C1Nc2ccccc2C(=O)N2C[C@@H](O)C[C@H]12 | . | -2 | -3 | -4 | -6 | 49*
O=C(c1cccnc1)N1CC2(C1)[C@@H](c1ccccc1)[C@H](CO)N2C(=O)c1cccnc1 | . | . | 0 | . | . | .
COc1ccccc1N1CCN(/N=C/C=C/c2ccccc2[N+](=O)[O-])CC1 | -1 | -4 | -2 | 0 | -2 | 48*
SMILES | PGC1a acetyl inh | RAD52 inh | INS-1E GSIS act | ERAP1 inh | RAD54 inh | AF4-AF9 inh
COc1cc2c(c(OC)c1OC)-c1c(cc3c(c1O)OCO3)C[C@@H](C)[C@@H](C)C2 | 4 | 8 | -35 | 16 | -5 | 6
CS(=O)(=O)c1ncc(Cl)c(C(=O)Nc2ccc(N3CCOCC3)cc2)n1 | -81 | . | . | . | . | .
COCC#Cc1cnc2c(c1)C(=O)N([C@H](C)CO)C[C@@H](C)[C@@H](CN(C)Cc1ccccc1)O2 | 5 | 3 | -2 | -2 | 3 | -3
COC(=O)C(C)Sc1nc2c(cnn2-c2ccccc2)c(=O)[nH]1 (stereo not drawn) | . | -2 | 22 | 4 | 6 | 1
COc1ccc(OCC(=O)OCC(=O)Nc2ccc3[nH]c(=O)[nH]c3c2)cc1 | . | -6 | 8 | 2 | -12 | -1
COc1ccc(-c2ccc(SCC(=O)NC3CCCCC3)nn2)cc1OC | . | -13 | 105* | 1 | 9 | 2
COc1ccc2c3c(n(C)c2c1)[C@@H](CO)N(C(=O)Nc1ccc(F)cc1)CC31CN(Cc2cccc(F)c2)C1 | . | . | -15 | . | . | .
CC1CCN(S(=O)(=O)c2ccc(Oc3ccc([N+](=O)[O-])cc3)cc2)CC1 | 54* | . | -10 | . | . | .
NC(CCc1ccccc1)c1csc(Nc2ccc(C(F)(F)F)cn2)n1 (stereo not drawn) | -6 | -49 | 308* | -7 | 6 | 10
CO[C@@H]1CC[C@H]2CCN(C)C(=O)C[C@H](c3ccccc3)CN(C)C(=O)c3cccc(C#N)c3OC[C@H]1O2 | . | -10 | 7 | 0 | 2 | 11
COC1=C(Nc2ccc(C)cc2)C(=O)c2ccccc2C1=O | . | -13 | -5 | 2 | . | 37*
CC(C)=C[C@H]1C[C@H](C)[C@H]2CC[C@H](C)c3c(O[C@@H]4OC[C@@H](O)[C@H](O)C4O)c(O)c(C)c1c32 (stereo partly drawn) | 5 | -10 | 122* | 1 | -4 | 1
O=C(NC1CCCCC1)c1cccnc1Sc1ccccc1Cl | 1 | -17 | 20 | -2 | -1 | -1
